Only some compounds are listed: those with a hit (about 4.6% of all), similar ones and a draw of the others.
TRb-SRC2 inh: disrupts binding of human TR beta to SRC2. P10828. TRbeta-SRC2 peptide binding, fluorescence polarization; receptor liganded with 1 µM T3. Potency, µM (titrated, usually from 106 µM), for inactives: at the top dose activity change, negative = inhibition, actives largely listed as inhibitors. 0.065% of 280,000 active;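 also: potency is read from the fitted curve at half-maximal effect; plate controls were bound peptide for no effect and peptide without receptor for full effect; nearly all actives have a fitted effect of over 50% in size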
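TRb LBD 0.6 uM + Texas Red SRC2 peptide 20 nM, 1 uM T3, Tris buffer w/ 5% DMSO; compound pinned, 5 h RT; FP read ex 555/em 632; normalized to unbound and bound controls.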
Tau FP inhib: inhibitors of human tau fibril formation; 0.39% of 280,000 active; Potency, µM (titrated, usually from 57.7 µM), for the others: at the top dose activity, negative = inhibition, hits mostly inhibitors; K18 P301L tau heparin fibrillization, Alexa594 FP, 6 h; P10636; also: potency is read from the fitted curve at half-maximal effect; nearly all actives have a fitted effect of over 55% in size
Target sequence (P10636 561-689 P618L limits assumed): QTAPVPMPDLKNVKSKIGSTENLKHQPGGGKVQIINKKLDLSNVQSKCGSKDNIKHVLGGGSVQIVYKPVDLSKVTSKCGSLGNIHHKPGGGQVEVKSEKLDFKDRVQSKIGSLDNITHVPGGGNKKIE
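K18 P301L tau (15 uM unlabeled/0.24 uM Alexa 594-labeled, final) + compound + heparin 20 uM final; 100 mM NaOAc pH 7; 6 hr 37 C; ThT 30 uM final added, 1 hr RT; FP ex 555/em 632 nm.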
Tau ThT inhib: tau fibrillization inhibition (ThT binding) | P10636 | recombinant tau K18 P301L, heparin-induced fibrillization, ThT fluorescence | Potency, µM (highest dose often 57.4 µM), inactives show top-dose activity, negative = inhibition, actives largely listed as inhibitors | 2.1% of 270,000 active; also: potency is read from the fitted curve at half-maximal effect; nearly all actives have a fitted effect of over 55% in size
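Heparin-induced (20 uM) aggregation of recombinant human K18 P301L tau, 15 uM unlabeled with 0.24 uM labeled, pH 7 acetate buffer, 6 hr at 37 C with compound. Fibrils quantified by 30 uM ThT fluorescence after 1 hr ambient incubation.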
TR SRC2 fluor cs: counter-screen for TRb-SRC2 inhibitors: fluorescence interference | TRb/SRC2 Texas Red total fluorescence interference | Potency, µM (titrated, usually from 106 µM), without a hit: at the highest dose fluorescence change, negative = quenching | 0.29% of 280,000 active; active = well fitted curve in either direction with a large enough effect; inconclusive = small, poorly fitted or top-dose-only effect; also: potency is read from the fitted curve at half-maximal effect
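Flags fluorescent or light-absorbing compounds by total fluorescence, S + 2P, at 555 nm excitation and 632 nm emission. Mixture: 20 nM Texas Red SRC2 peptide, 0.6 uM human TRb LBD, 1 uM T3, 5% DMSO; compound exposure 5 h at ambient temperature.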
PNC inhibitor: perinucleolar compartment assembly inhibition. AID 2417. 3.1% of 140,000 active. activity change (PNC), negative = inhibition, % at 10 µM. PC3M PTB-GFP, PNC prevalence imaging, 16 h; hits give low values;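 active = readout at or below -70, meaning at least 70% loss of cells showing the perinucleolar compartment, a nuclear body marking cancer cells; inconclusive = readout between -30 and a set limit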;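 also: plate controls were DMSO wells for no effect and camptothecin positive control wells for full effect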
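Compounds are pinned in duplicate onto adhered PC3M cells stably expressing GFP-tagged PTB and incubated 16 h at 37 C. Cells are then fixed, nuclei stained with Hoechst, and PNC-positive cells counted.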
Tau fluor cs: counter-screen for tau fibril formation inhibitors. tau K18 P301L Alexa594 fluorescence, heparin fibrillization. Potency, µM (series often up to 57.7 µM), inactives show at the top dose activity change, negative = decrease. AID 1463. 0.93% of 280,000 active; also: potency is read from the fitted curve at half-maximal effect; nearly all actives have a fitted effect of over 55% in size
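Human tau K18 P301L (15 uM unlabeled, 0.24 uM Alexa 594-labeled) in 100 mM sodium acetate pH 7 with 20 uM heparin, 6 hr at 37 C. ThT 30 uM added, 1 hr ambient; Alexa 594 FP and total fluorescence read at 555/632 nm.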
* = called active by the depositor; u = inconclusive; x = not tested or not shown; ! = not confirmed by another sample; [ ] = dose if it differs, or a comment. Unless noted, calls follow the shape of the dose curve; as a rule, active = well fitted curve in the direction sought with a large enough effect; inconclusive = small, poorly fitted or top-dose-only effect, or another doubt; inactive = no such curve, though single readings can be large; an effect the other way counts as inactive or inconclusive. Unless noted, % is scaled to controls: 0 for no effect and ±100 for the full control effect.

SMILES	TRb-SRC2 inh	Tau FP inhib	Tau ThT inhib	TR SRC2 fluor cs	PNC inhibitor	Tau fluor cs
CCN(CC)S(=O)(=O)c1ccc(C(=O)NCCSc2c(-c3ccc(OC)cc3)[nH]c3ccccc23)cc1	1.2%	3.1%	-2.5%	-3.4%	x	3.98µM*[quencher]
O=C(Nc1nccs1)c1cn(-c2ccccc2)nc1-c1ccncc1	9.5%	-15.7%	-17.0%	-1.8%	x	-14.1%
CCOC(=O)C1=C(C)N=c2s/c(=C/c3ccco3)c(=O)n2C1c1cccc(OC)c1 (stereo not given)	-2.7%	u	14.1µM*	-4.1%	-5.8	-22.9%
Oc1c(Br)cc(C=Nc2ccc3nc(-c4ccccc4)[nH]c3c2)c(O)c1Br	16.7%	u	4.47µM*	u	x	4.47µM*[quencher]
O=C(CN1CCOCC1)N1N=C(c2cccs2)CC1c1cccs1 (stereo not given)	10.3%	-0.8%	0.2%	0.1%	x	2.4%
Cc1nc(CCNC(=O)Cc2ccc(F)cc2)cs1	-15.3%	-0.7%	-6.2%	-1.7%	-14.1	7.6%
CCOc1ccc(C(=O)c2ccc(OC)c(O)c2O)cc1	2.3%	u	15.8µM*	-1.2%	x	u
O=C(Nc1cccc(F)c1)C1CCN(S(=O)(=O)c2ccc3[nH]c4c(c3c2)CCCCC4)CC1	3.6%	-1.9%	-12.7%	-1.6%	x	28.2µM*[quencher]
COc1ccc(CN(C)CC(=O)NC(=O)NCc2ccccc2)cc1OC	1.8%	1.4%	-9.4%	-0.2%	27.6	-16.7%
COc1cc(C)nc(N2CCCC(C(=O)Nc3ccccc3Br)C2)n1 (stereo not given)	-5.9%	-2.6%	-4.1%	0.4%	x	-3.0%
Cc1oncc1C(=S)Nc1ccccc1	3.1%	3.8%	-2.1%	-0.4%	-91.8*	-0.9%
COC(=O)c1[nH]c2ccc(Cl)cc2c1NC(=O)CN1CCc2cc(OC)c(OC)cc2C1	-4.2%	3.2%	u	1.9%	30.6	17.8µM*[quencher]
CCc1ccccc1NC(=O)Cn1c(=O)n(CCCS(=O)(=O)C2CCCCC2)c(=O)c2ccccc21	-3.2%	14.9%	-6.1%	-0.1%	x	-5.0%
O=C(Cn1ccc2ccccc2c1=O)NCCC(=O)NC1CCN(Cc2ccccc2)CC1	-11.1%	5.7%	19.2%	-5.4%	-85.9*	27.0%
COC(=O)CCC(=O)OC1(C)C(=O)C2=CN(CC(C)C)C(c3ccc(OC)cc3)=CC2=C(Br)C1=O (stereo not given)	0.4%[11.2 µM]	8.91µM*!	10µM*!	-2.4%[11.2 µM]	x	-7.4%[11.6 µM]
Cc1ccc(-c2c(C)n3c4c(=O)n(C)c(=O)n(C)c4nc3n2-c2cccc(O)c2)cc1	-6.2%	-7.4%	u	11.2µM*[quencher]	x	u
CC(C)(C)NC(=O)NC(=O)COC(=O)c1c(F)cccc1Cl	3.5%	-4.9%	0.6%	-4.3%	x	-4.6%
O=C(NCCSc1c(-c2ccc(Br)cc2)[nH]c2ccccc12)c1ccc(S(=O)(=O)N2CCOCC2)cc1	-2.0%	-14.0%	-3.8%	-0.3%	x	4.47µM*[quencher]
COc1ccc(NC(=O)Nc2cccc([N+](=O)[O-])c2)cc1Cl	20.9%	u	15.8µM*	-8.1%	u	14.1µM*[quencher]
O=C(Nc1ccc(N2CCOCC2)c(Cl)c1)c1ccc2c(c1)OCCO2	2.2%	12.3%[2.34 µM]	4.2%	-4.8%	x	18.5%[2.34 µM]
O=C(NNc1nc2cc3c(cc2s1)OCCO3)c1ccccc1	6.0%	-0.3%	u	1.5%	x	-13.1%
Cc1ccc(-c2nc(C(=O)NCc3ccc(Cl)cc3)c3n2CCCCC3)cc1	5.0%	-5.3%	1.8%	-2.9%	x	-21.8%
O=C(CCS(=O)(=O)c1ccc(Br)cc1)Nc1ccc(Cl)c(C(F)(F)F)c1	-0.8%	u	8.2%	u	x	u
Cc1cccnc1NC(=O)c1ccccc1NC(=O)C(C)(C)C	-5.3%	4.6%	-0.7%	-1.1%	187.5	1.7%
Cc1ccccc1OCc1n[nH]c(=S)n1-c1ccccc1	0.1%	-1.8%	-10.6%	0.0%	x	-7.2%
CC(=O)OCC1=C(C(=O)O)N2C(=O)C(NC(=O)Cn3nc(C(F)F)c(Cl)c3C)C2SC1 (stereo not given)	-3.3%	-5.0%	u	0.2%	x	-9.6%

From PubChem
